Bioassay records: PubChem, Johns Hopkins Ion Channel Center
KCNQ2 pot – KCNQ2 (rat) channel potentiation; hit rate 0.54% among 310,000; B-score at 10 µM; AID 2239; O88943; CHO-K1 KCNQ2, FluxOR thallium flux fluorescence; active compounds read high;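 active = fluorescence ratio B-score at least 3 SD of library B-scores, with initial fluorescence B-score within 3 of them, cut at about 5.3 in these data; same plate scores as AID 2156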;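 also: B-score of peak minus minimum over baseline fluorescence ratio after K+ and Tl+ stimulus; positive B-score means potentiation of KCNQ2 with more thallium influx and brighter signal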
KCNQ2 inh – KCNQ2 (rat) channel inhibition; hit rate 1.1% among 310,000; CHO-K1 KCNQ2, FluxOR thallium flux, 20 min; active compounds read low; O88943; B-score at 10 µM; AID 2156;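 active = fluorescence ratio B-score at most minus 3 library SDs, with starting brightness B-score within 2 library SDs, cut at about -5.5 in these data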
Kir21 confirm – confirmation of mouse Kir2.1 potassium channel inhibitors | hit rate 41% among 2,300 | Tl flux remaining, % of negative control (active compounds read low), % at 10 µM | Kir2.1-expressing cells, FluxOR thallium flux fluorescence; active compounds read low | shares compounds with KCNQ2 pot | AID 2032;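 active = Primary-screen hit whose thallium flux fell at least 3 control SD below untreated wells in both duplicates, with normal baseline fluorescence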;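 also: 0% = blank wells without stimulus and 100% = stimulated no-compound controls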
HEK293 Tl flux – parental HEK293 activity in Kir2.1 inhibitor counter-screen. hit rate 19% among 2,300. parental HEK293 cells, FluxOR thallium flux fluorescence; 0% = unstimulated blank wells. AID 2105. FluxOR signal as % of negative control (100 = no effect), % at 10 µM. shares compounds with KCNQ2 pot;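 active = dye signal at least 3 control SD above or below untreated wells in both duplicates, raw fluorescence within 3, either direction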;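 also: percent is based on the flux ratio of peak minus minimum fluorescence over baseline F0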
CHO-K1 ctr – parental CHO-K1 activity in KCNQ2 potentiator counter-screen. shares compounds with KCNQ2 pot. parental CHO-K1 cells, FluxOR thallium flux fluorescence; zero = vehicle mean+3SD, 100% = vehicle-minus-blank window. activity increase over 3SD of controls, % at 10 µM. hit rate 43% among 1,200;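 active = signal rise of at least 3 SD above the untreated control mean, in both duplicate wells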;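 also: counter screen of KCNQ2 potentiator hits so any rise reflects channel-independent effects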
KCNQ1 sel pot – selectivity of KCNQ2 potentiators: effect on human KCNQ1. shares compounds with KCNQ2 pot. CHO KCNQ1 stable, FluxOR thallium flux fluorescence; beyond 3SD, as % of vehicle-control signal. AID 2283. activation over 3SD threshold, % at 10 µM. hit rate 28% among 1,200;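 active = fluorescence ratio rise of at least 3 SD of vehicle wells above their mean, in both replicate wells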;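 also: 0% = vehicle mean plus 3 SD and 100% = vehicle minus unstimulated blank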
KCNQ2 pot confirm – rat KCNQ2 channel potentiator confirmation. hit rate 68% among 1,200. shares compounds with KCNQ2 pot. potentiation, less the hit threshold, % at 10 µM. CHO-KCNQ2 cells, FluxOR thallium flux fluorescence;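 active = fluorescence ratio rising 3 SD or more over the vehicle control mean in both replicates, plus primary screen hit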;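 also: peak minus minimum thallium fluorescence divided by baseline after K/Tl stimulus; 0% = vehicle mean plus 3 SD and 100% = vehicle minus unstimulated blank difference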
Kir2-1 sel – selectivity of KCNQ2 potentiators: effect on mouse Kir2.1; hit rate 2% among 1,200; shares compounds with KCNQ2 pot; HEK293 Kir2.1, FluxOR thallium flux fluorescence; activity over 3SD threshold, % at 10 µM;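 active = fluorescence ratio rise of at least 3 SD above the vehicle-control mean, seen in both replicates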;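 also: 0% = vehicle mean plus 3 SD and 100% = vehicle minus no-stimulus blank window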
KCNQ2 W236L MoA – KCNQ2 potentiators acting on retigabine-insensitive rat KCNQ2 W236L mutant; current increase over 3SD of negative controls (%), active compounds read high, % at 25 µM; hit rate 10% among 940; shares compounds with KCNQ2 pot; AID 2558; CHO KCNQ2-W236L, automated patch clamp current;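 active = current increase at least 3 SD of the untreated controls above them in both duplicate recordings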
Target sequence (O88943 whole entry W236L, looked up): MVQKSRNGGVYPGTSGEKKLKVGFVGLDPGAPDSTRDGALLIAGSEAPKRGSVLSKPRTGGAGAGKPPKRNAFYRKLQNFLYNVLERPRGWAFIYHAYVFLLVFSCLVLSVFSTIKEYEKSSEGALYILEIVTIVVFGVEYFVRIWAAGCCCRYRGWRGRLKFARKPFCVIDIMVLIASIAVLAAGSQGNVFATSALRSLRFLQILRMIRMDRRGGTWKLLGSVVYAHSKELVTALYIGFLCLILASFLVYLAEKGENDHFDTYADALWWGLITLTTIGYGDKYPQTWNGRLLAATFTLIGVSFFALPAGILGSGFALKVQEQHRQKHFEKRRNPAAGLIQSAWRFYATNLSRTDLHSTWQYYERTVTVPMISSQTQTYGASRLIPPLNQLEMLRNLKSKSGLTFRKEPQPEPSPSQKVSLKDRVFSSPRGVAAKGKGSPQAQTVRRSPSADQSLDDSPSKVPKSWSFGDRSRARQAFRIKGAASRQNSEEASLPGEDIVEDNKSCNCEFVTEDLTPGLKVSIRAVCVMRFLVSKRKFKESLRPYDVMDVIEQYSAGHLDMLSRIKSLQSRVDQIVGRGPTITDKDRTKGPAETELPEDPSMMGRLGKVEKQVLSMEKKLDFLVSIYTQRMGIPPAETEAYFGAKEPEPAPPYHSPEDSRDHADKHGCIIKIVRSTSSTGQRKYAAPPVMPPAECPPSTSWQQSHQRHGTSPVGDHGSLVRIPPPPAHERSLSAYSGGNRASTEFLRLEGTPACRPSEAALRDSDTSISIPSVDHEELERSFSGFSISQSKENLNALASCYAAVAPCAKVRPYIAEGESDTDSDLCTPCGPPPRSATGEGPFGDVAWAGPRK
* marks the source's active call; other numbers are inactive results; i = inactive; nt = no result shown. Shown are actives, neighbours in structure and some others; about 1.6% of the full set was active somewhere.

SMILES	KCNQ2 pot	KCNQ2 inh	Kir21 confirm	HEK293 Tl flux	others
O=C(Nc1ccncc1)c1cc(-c2cccc(Br)c2)nc2ccccc12	0.09	i	nt	nt
Cc1cccc(C(=O)NNC(=O)c2ccc(Cl)cc2)c1O	0.27	i	nt	nt
CCN(CC)CCn1c(=S)[nH]c2ccc(Br)cc2c1=O	nt	i	nt	nt
COc1ccc(Cc2nc3ccc(C(=O)N(C)CCn4ccnc4)cc3o2)cc1OC	nt	i	nt	nt
O=C1C(=O)N(c2nccs2)C(c2ccccc2F)/C1=C(\O)c1ccc2c(c1)OCCO2 (stereo not given)	0.33	i	nt	nt
CNCc1ccccc1Sc1ccc(O)c(O)c1	nt	i	39%*	i
COc1ccc(CNC(C)CCc2ccccc2)cc1 (stereo not given)	3.1	i	40%*	i
Cc1ccc(Cn2c(=N)n(CC(O)COc3ccccc3)c3ccccc32)cc1 (stereo not given)	nt	i	32%*	i
CC1=CC(C)(C)N(C(=O)CNC2CCCC2)c2cc(C)ccc21	nt	i	nt	nt
CCN(CC)CCNCc1cc(Br)ccc1OCC(=O)NCc1ccccc1	nt	i	nt	nt
CC(C)(C)c1nc(SCC(=O)N2CCCC2)c2ccccc2n1	5.1	i	nt	nt
O=C(NC1CCN(Cc2ccccc2)CC1)c1ccccc1OCc1ccccc1Cl	nt	i	73%*	i
CNC(=O)c1sccc1SCc1ccc(Cl)cc1Cl	nt	i	nt	nt
O=C(Nc1cccnc1)C1CCN(S(=O)(=O)c2ccc(Cl)cc2)CC1	nt	i	nt	nt
CCCCC(Nc1ncnc2ccccc12)C(=O)O (stereo not given)	7.7*	i	i	i	CHO-K1 ctr=-4;KCNQ1 sel pot=-11;KCNQ2 pot confirm=-24;Kir2-1 sel=-43
CCCCCCCCC1=NCCc2c1[nH]c1ccccc21	nt	i	20%*	i
CCOc1ccc(NC(=O)CN2CCN(CC(=O)Nc3ccc(Cl)c(C(F)(F)F)c3)CC2)cc1	1.3	i	nt	nt
O=C(NC1CCN(C(=O)c2ccccc2Br)CC1)c1ccccc1	0.92	i	nt	nt
CC1(C)Cc2nc3scc(NC(=O)c4ccccc4)c3cc2CO1	1.1	i	nt	nt
CC(=O)c1ccc(OCc2cc(C(=O)NCCn3nc(C)cc3C)no2)cc1	nt	i	nt	nt
COc1ccc(CC(=O)NNC(=O)COc2ccc(Br)cc2C)cc1OC	nt	i	nt	nt
Cc1cc2c3c([nH]c2cc1S(=O)(=O)N1CCC2(CC1)OCCO2)CC(C)(C)CC3=O	5.5*	i	i	62%*	CHO-K1 ctr=-3;KCNQ1 sel pot=-24;KCNQ2 pot confirm=-11;Kir2-1 sel=-27
O=C(CSc1nc(=O)n(CCCN2CCOCC2)c2c1CCC2)Nc1cccc(F)c1	nt	i	nt	nt
O=C(NCC(=O)N1CCN(S(=O)(=O)/C=C/c2ccccc2)CC1)c1ccc(Cl)cc1	nt	i	nt	nt
CCOc1ccccc1NC(=O)c1nc(S(=O)(=O)Cc2cccc(C)c2)ncc1Cl	0.76	i	nt	nt
SMILES	KCNQ2 pot	KCNQ2 inh	Kir21 confirm	HEK293 Tl flux	others
O=C(c1cc(-c2ccc(Br)cc2)on1)N1CCc2ccccc2C1	0.32	i	nt	nt
CNC[C@H](CC1CCCCC1)NC[C@H](Cc1ccccc1)NCCC12CC3CC(CC(C3)C1)C2	1.3	i	i	i
Cc1ccc(CNc2nc3ccccc3n2C)cc1	nt	i	36%*	i
O=C(CSc1nnc(CNC(=O)c2c(F)cccc2F)o1)NCC1CCCO1 (stereo not given)	nt	i	nt	nt
COc1ccc(-n2nc(C(=O)NCC(=O)N3CCC(C)CC3)c3ccccc3c2=O)cc1Cl	0.44	i	nt	nt
CCCCOC(=S)NC(=O)c1sc2ccccc2c1Cl	17*	i	i	446%*	CHO-K1 ctr=-3;KCNQ1 sel pot=47*;KCNQ2 pot confirm=83*;Kir2-1 sel=-15;KCNQ2 W236L MoA=i
Fc1cccc(Cc2noc(CN3CCC(c4ccncc4)CC3)n2)c1	nt	i	nt	nt
CC(=O)n1cc(Nc2ccc([N+](=O)[O-])cc2)c2ccccc21	0.03	i	nt	nt
O=C(Nc1ccnn1C1CCN(Cc2cccc(F)c2F)CC1)C1CCCC1	nt	i	nt	nt
O=C(NCCc1ccccc1)/C(=C\c1ccccc1)NC(=O)c1ccco1	nt	i	nt	nt
COc1cc(/C=C/c2ccc3cccc(O)c3n2)cc(OC)c1OC	5.3*	i	i	i	CHO-K1 ctr=8.5*;KCNQ1 sel pot=0.7*;KCNQ2 pot confirm=-11;Kir2-1 sel=-25
O=C(NCc1ccccc1OC(F)(F)F)C1CCC(=O)N(Cc2cccc(F)c2)C1 (stereo not given)	nt	i	nt	nt
COc1ccc(CCN(C)C(=O)c2oc3ccccc3c2C)cc1OC	0.42	i	38%*	i
Cc1ccc(CN(CC(=O)NCCc2ccccc2)C(=O)c2csnn2)cc1	nt	i	nt	nt
CC1CCCCC1NC(=O)c1c(O)nc2ccccn2c1=O (stereo not given)	nt	i	nt	nt
Cc1ccc(-c2nc(CS(=O)CC(=O)NCc3ccc4c(c3)OCO4)c(C)o2)cc1 (stereo not given)	0.51	i	nt	nt
O=C1CSC(c2ccc(Cl)cc2)N1C1CCCCC1 (stereo not given)	nt	i	64%*	i
Nc1cc(=O)[nH]c(=O)n1CCc1ccccc1	nt	i	nt	nt
CCOC(=O)Cn1c(=N)n(CCOc2ccc(OC)cc2)c2ccccc21	nt	i	nt	nt
N#Cc1c(-c2ccc(Cl)cc2)ccn2nc(C3CCCCC3)nc12	nt	i	nt	nt
COc1ccc(-c2cc(-c3ccc(C)cc3)n[nH]2)c(O)c1	7*	i	i	i	CHO-K1 ctr=16*;KCNQ1 sel pot=-14;KCNQ2 pot confirm=-32;Kir2-1 sel=-39
CS(=O)(=O)N(CC(=O)Nc1ccc(F)cc1F)C1CCCCC1	0.06	i	nt	nt
CC1CCN(C(=O)COc2ccc3ccccc3c2Br)CC1	16*	i	i	i	CHO-K1 ctr=-1;KCNQ1 sel pot=-11;KCNQ2 pot confirm=32*;Kir2-1 sel=-38;KCNQ2 W236L MoA=i
CC(=O)Nc1ccc(NC(=O)c2nc(S(=O)(=O)Cc3ccccc3)ncc2Cl)cc1	nt	i	nt	nt
CN1CCN(c2nc(-c3ccccc3)c3cc(Cl)ccc3n2)CC1	nt	i	60%*	i
